These results are taken from PubChem BioAssay (EPA / NIEHS).

A short description of assay [1]: ATG_E_Box_CIS: Attagene CIS-FACTORIAL HepG2 Assay for human Enhancer Box (E-box) (AID 2282936). The conditions noted are these: HepG2 E-box cis-reporter transcription, actives raise or lower the signal. An outline of the steps:
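DMSO served as negative control and baseline for bidirectional fitting. Human hepatoma HepG2 cells, transiently transfected with cis-reporter constructs, were dosed 24 h; reporter mRNA read by RT-PCR and capillary electrophoresis.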

A short description of assay [2]: ATG_M_61_CIS: Attagene CIS-FACTORIAL HepG2 Assay for M61 Transcription Factor (Internal Marker) (AID 2282937). The conditions noted are these: HepG2 Attagene CIS-FACTORIAL M61 internal marker reporter; actives raise or lower the signal. An outline of the steps:
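Cells were transfected with reporter units under cis-regulatory promoters, treated with chemicals for 24 h, then lysed for RNA. Reporter transcripts were quantified by RT-PCR and capillary electrophoresis, and activity was fitted bidirectionally against DMSO.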

The nature of assay [3]: ATG_EGR_CIS: Attagene CIS-FACTORIAL HepG2 Assay for human Early Growth Response 1 (EGR1) (AID 2282938). The conditions noted are these: HepG2 Attagene CIS-FACTORIAL EGR reporter mRNA; actives raise or lower the signal. An outline of the steps: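 Endogenous TF activity in HepG2 liver cells was gauged through cis-promoter reporter constructs transiently transfected. After 24 h dosing, reporter mRNA was quantified by RT-PCR and capillary electrophoresis, and curves fitted in both directions versus DMSO.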

Assay [4] is described as follows: ATG_M_19_CIS: Attagene CIS-FACTORIAL HepG2 Assay for M19 Transcription Factor (Internal Marker) (AID 2282939). The conditions noted are these: HepG2 Attagene CIS-FACTORIAL M19 internal marker reporter; actives raise or lower the signal. In a few lines:
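Background-control endpoint from a multiplexed HepG2 reporter panel. Cells carrying cis-regulated reporter constructs are treated 24 h, then reporter transcripts are amplified, fluorescently labelled and sized by capillary electrophoresis. DMSO defines baseline.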

The nature of assay [5]: ATG_ERE_CIS: Attagene CIS-FACTORIAL HepG2 Assay for Estrogen Response Element (ERE) (AID 2282940). The note with it: HepG2 ERE cis-reporter, Attagene RNA transcript; actives raise or lower the signal. In a few lines: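 Cells used were human hepatoma HepG2, transfected with multiple reporter transcription units under cis-regulatory promoters. Reporter mRNA, read 24 h post-dosing via fluorescent RT-PCR products on capillary electrophoresis, was fitted bidirectionally relative to DMSO.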

The nature of assay [6]: ATG_Ets_CIS: Attagene CIS-FACTORIAL HepG2 Assay for human Erythroblast Transformation Specific (ETS) (AID 2282941). The conditions noted are these: HepG2 ETS cis-reporter transcription, actives raise or lower the signal. An outline of the steps: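 HepG2 cells transiently transfected with cis-promoter reporter transcription units were dosed for 24 h; reporter mRNA was measured by RT-PCR, 6-FAM primer extension, HpaI digestion and capillary electrophoresis, with bidirectional fitting against DMSO baseline.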

Assay [7] addresses Hepatocyte nuclear factor 3-beta (Homo sapiens) (UniProt Q9Y261). As to the kind of experiment: ATG_FoxA2_CIS: Attagene CIS-FACTORIAL HepG2 Assay for human Forkhead box A2 (FOXA2) (AID 2282942). The conditions noted are these: HepG2 cis-reporter transcription factor activity, 24 h; actives raise or lower the signal. An outline of the steps:
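Endogenous transcription factor activity was read in HepG2 cells carrying transiently transfected cis-promoter reporter units. After 24 h dosing, reporter mRNA was quantified by RT-PCR and capillary electrophoresis, and values fitted bidirectionally versus DMSO.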

Assay [8] in a line: ATG_FoxO_CIS: Attagene CIS-FACTORIAL HepG2 Assay for human Forkhead box O (FoxO) (AID 2282943). The conditions noted are these: HepG2 Attagene cis-reporter, FoxO element, mRNA; actives raise or lower the signal. An outline of the steps: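 Human hepatoma HepG2 cells carry transiently introduced reporter transcription units controlled by cis promoter elements. Chemical treatment lasted 24 h, and mRNA signal was compared with DMSO.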

Assay [9] in a line: ATG_GATA_CIS: Attagene CIS-FACTORIAL HepG2 Assay for human GATA Binding Protein (AID 2282944). The conditions noted are these: HepG2 GATA cis-element reporter, Attagene multiplex mRNA; actives raise or lower the signal. An outline of the steps: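 Endogenous transcription factor activity was captured through cis-promoter-driven reporters in transfected HepG2 cells. After 24 h exposure, reporter transcripts were quantified by RT-PCR with fluorescent capillary electrophoresis, and responses fitted both directions against DMSO.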

Assay [10] is described as follows: ATG_GLI_CIS: Attagene CIS-FACTORIAL HepG2 Assay for human Zinc Finger Protein GLI1 (AID 2282945). The conditions noted are these: HepG2, Attagene cis-factorial reporter mRNA, GLI element; actives raise or lower the signal. An outline of the steps: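 Bidirectional curve fits relative to DMSO, using reporter mRNA levels from RT-PCR plus capillary electrophoresis. Cells were HepG2 transiently carrying cis-regulated reporter constructs, harvested 24 h after dosing.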

Active and inactive are the calls of the source. How the source made its calls: active means hit-call score of the fitted dose curve at least 0.9, where 1 is the maximum; inactive means score below 0.9.

Chain of Hepatocyte nuclear factor 3-beta (Homo sapiens) (Q9Y261 whole entry, looked up): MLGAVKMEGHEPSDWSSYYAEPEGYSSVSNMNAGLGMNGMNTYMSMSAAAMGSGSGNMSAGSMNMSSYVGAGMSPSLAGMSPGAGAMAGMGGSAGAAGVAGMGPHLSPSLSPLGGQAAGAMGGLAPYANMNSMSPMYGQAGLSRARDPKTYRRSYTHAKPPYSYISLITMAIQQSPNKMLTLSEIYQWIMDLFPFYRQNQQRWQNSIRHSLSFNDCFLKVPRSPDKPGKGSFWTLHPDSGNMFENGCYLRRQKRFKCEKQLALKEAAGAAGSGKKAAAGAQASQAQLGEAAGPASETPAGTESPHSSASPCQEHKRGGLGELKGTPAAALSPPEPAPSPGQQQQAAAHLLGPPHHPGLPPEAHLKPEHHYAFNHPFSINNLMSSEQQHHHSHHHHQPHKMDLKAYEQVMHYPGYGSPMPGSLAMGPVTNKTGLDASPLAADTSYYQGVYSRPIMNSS

Take `CCCCCCOC(=O)CC`: the outcome in [1], in assay [2], in assay [3], in assay [4], in [5] and in [6] was inactive. The result in assay [7], in [8], in assay [9] and in [10] was inactive.
Regarding `Nc1cc(Cl)c(O)c(Cl)c1`, the result in assay [1], in [2], in assay [4], in assay [5], in assay [6] and in assay [7] was inactive. In [9], the outcome was inactive. Moreover, the values for the AC50 in assay [3], in [8] and in [10] were 136 µM (active), 135 µM (active) and 157 µM (active), respectively.
With `O=C(O)C[C@H](O)C[C@H](O)/C=C/c1c(C2CC2)nc2ccccc2c1-c1ccc(F)cc1`, the result in assay [1], in assay [2], in assay [3], in [4], in [6] and in [7] was inactive. In addition, the outcome in assay [8], in assay [9] and in assay [10] was inactive. In addition, the AC50 (commonly the midpoint of the concentration-response curve, whichever way the signal moves) in [5] is 11.6 µM (active).
Turning to `ClCCCl`, the result in assay [1], in assay [2], in [3], in [4], in [5] and in assay [6] was inactive. Besides, the result in assay [7], in assay [8], in [9] and in [10] was inactive.
Turning to `Cc1ccccc1C=O`, the result in [1], in [2], in assay [3], in assay [4], in [5] and in [6] was inactive. The molecule was classed as inactive in assay [7], in [8], in [9] and in [10].
In the case of `O=S(=O)(O)c1ccc(O)c2ncccc12`, the result in [1], in assay [2], in assay [3], in assay [4], in assay [5] and in assay [6] was inactive. Also, the outcome in [7], in [8], in assay [9] and in assay [10] was inactive.
Turning to `CC(=O)O[C@]1(C(C)=O)CC[C@H]2[C@@H]3C[C@H](C)C4=CC(=O)CC[C@]4(C)[C@H]3CC[C@@]21C`, the outcome in assay [1], in assay [2], in assay [3], in [4], in assay [6] and in [7] was inactive. The result in [8], in assay [9] and in assay [10] was inactive. Moreover, the AC50 in [5] was 9.49 µM (active).
With `Nc1ccc(S(=O)(=O)O)c(N)c1`, the outcome in assay [1], in assay [2], in assay [3], in assay [4], in assay [5] and in [6] was inactive. For the same molecule, the call in assay [7], in assay [8], in [9] and in assay [10] was inactive.
Consider `C=C(C)C(=O)Nc1ccc(Cl)c(Cl)c1`, for which the result in [1], in assay [2], in assay [4], in assay [5], in assay [6] and in [7] was inactive. Moreover, the molecule was called inactive in [8], in [9] and in [10]. In [3], the concentration at half-maximal activity (AC50) is 27.2 µM (active).
Consider `Clc1nc(C(Cl)(Cl)Cl)c(Cl)c(Cl)c1Cl`, for which the outcome in assay [1], in assay [2], in assay [3], in [4], in [5] and in assay [7] was inactive. The call in assay [8] was inactive. In addition, the values for the AC50 in assay [6], in [9] and in [10] were 54.2 µM (active), 58.8 µM (active) and 55.8 µM (active), respectively.
`OCCN1CCNCC1`: the outcome in assay [1], in assay [2], in [3], in assay [4], in [5] and in assay [6] was inactive. Also, the result in [7], in assay [8], in [9] and in assay [10] was inactive.
For `O=C(O)CCCCCCCCCCC(=O)O`, the outcome in [1], in assay [2], in assay [3], in assay [4], in assay [5] and in assay [6] was inactive. Moreover, the molecule was called inactive in assay [7], in assay [8], in [9] and in assay [10].
On to `CN(C)CCCN`, for which the outcome in assay [1], in assay [2], in assay [3], in assay [4], in [5] and in assay [6] was inactive. The call in [7], in assay [8], in [9] and in [10] was inactive.
As for `Cc1ccc(C=O)cc1`, the result in assay [1], in [2], in assay [3], in [4], in assay [5] and in [6] was inactive. In addition, the molecule was classed as inactive in [7], in assay [8], in assay [9] and in assay [10].
Consider `CC1(C)CCC(C)(C)c2cc(C(=O)Nc3ccc(C(=O)O)cc3)ccc21`, for which the outcome in assay [1], in assay [2], in assay [4], in assay [5], in assay [6] and in [7] was inactive. Further, the outcome in [8], in [9] and in [10] was inactive. Besides, the AC50 in assay [3] is 63 µM (active).
As to `CC1COc2ccccc2N1C(=O)C(Cl)Cl` (stereo not given), the outcome in [1], in [2], in [4], in [5], in assay [6] and in [7] was inactive. Also, the result in assay [9] and in assay [10] was inactive. The AC50 in [3] was 41.1 µM (active); in [8] it was 21 µM (active).
For the molecule `COc1ccc(OC)c(OC)c1`, the result in assay [1], in assay [2], in assay [3], in assay [4], in assay [5] and in assay [6] was inactive. Also, the outcome in [7], in [8], in assay [9] and in [10] was inactive.
Regarding `NNc1nc(-c2ccc(N)cc2)cs1`, the outcome in assay [1], in assay [2], in assay [3], in assay [4], in assay [5] and in [6] was inactive. Also, the outcome in assay [7], in assay [8], in [9] and in assay [10] was inactive.
With `CCCC(=O)c1cc(O)c(O)cc1O`, the result in assay [1], in assay [2], in [3], in assay [4], in [5] and in [6] was inactive. The result in [7], in [8], in [9] and in assay [10] was inactive.
For the molecule `N#Cc1ccc(CC(=NNC(=O)Nc2ccc(OC(F)(F)F)cc2)c2cccc(C(F)(F)F)c2)cc1`, the result in assay [1], in assay [2], in [3], in assay [4], in [5] and in assay [6] was inactive. Further, the result in assay [7], in assay [8], in assay [9] and in assay [10] was inactive.
For the molecule `CC[Si](OC(C)=O)(OC(C)=O)OC(C)=O`, the result in assay [1], in [2], in assay [3], in assay [4], in [5] and in [6] was inactive. In addition, the molecule was classed as inactive in assay [7], in [8], in [9] and in assay [10].
As to `CCc1c(C)cc(N)c(CC)c1N`, the outcome in assay [1], in assay [2], in assay [3], in assay [4], in assay [5] and in assay [6] was inactive. Moreover, the molecule was classed as inactive in assay [7], in assay [8], in assay [9] and in [10].
In the case of `O=C1c2ccccc2C(=O)N1SC1CCCCC1`, the outcome in assay [1], in assay [2], in [7] and in assay [10] was inactive. The AC50 in assay [3] was 65.6 µM (active); in assay [4] it was 186 µM (active); in assay [5], 66.4 µM (active); in assay [6] it was 159 µM (active); in assay [8], 172 µM (active); in assay [9] it was 144 µM (active).
Regarding `CCC(C)(O)CCC=C(C)C` (stereo not given), the result in [1], in assay [2], in [3], in assay [4], in assay [5] and in assay [6] was inactive. Moreover, the molecule was called inactive in assay [7], in assay [8], in assay [9] and in assay [10].
